A selection: hits, their analogues and other compounds. The true share with any hit is near 1.2%.
FadD28 binding: blocks FadD28 binding to the bisubstrate probe. AID 588549. inhibition, % at 12.5 µM. 360,000 compounds, 0.22% hits. fluorescence polarization; in the data active = inhibition above about 8.5%, passing the limit was not always enough
Mtb UGM inh: Mtb UDP-galactopyranose mutase inhibition; purified UGM, fluorescence polarization probe displacement; 320,000 compounds, 0.06% hits; P9WIQ1; inhibition, % at 10 µM; in the data active = inhibition above about 10%, passing the limit was not always enough
Target sequence (P9WIQ1 whole entry, looked up): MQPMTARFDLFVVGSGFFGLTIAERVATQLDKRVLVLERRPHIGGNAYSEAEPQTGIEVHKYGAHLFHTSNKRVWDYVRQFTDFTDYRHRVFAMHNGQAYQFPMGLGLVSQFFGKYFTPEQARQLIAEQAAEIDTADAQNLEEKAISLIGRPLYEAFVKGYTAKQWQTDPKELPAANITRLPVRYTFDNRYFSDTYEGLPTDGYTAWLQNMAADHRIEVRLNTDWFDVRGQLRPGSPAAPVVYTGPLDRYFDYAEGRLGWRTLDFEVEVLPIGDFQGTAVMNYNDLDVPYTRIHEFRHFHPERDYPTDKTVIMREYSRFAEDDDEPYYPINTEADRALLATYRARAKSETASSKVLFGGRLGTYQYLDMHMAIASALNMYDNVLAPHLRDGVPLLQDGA
PrP UTR inh: inhibition of PrP 5' UTR reporter expression | inhibition, % (test concentration not listed) | 340,000 compounds, 0.35% hits | cell-based PrP 5' UTR mRNA reporter, plate reader; in the data active = inhibition above about 52%
Rv3671c protease: inhibitors of M. tuberculosis serine protease Rv3671c | inhibition, % at 5.96 µM | 320,000 compounds, 0.048% hits | P9WHR9; in the data active = inhibition above about 38%;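 note: extracellular domain of Rv3671c used as enzyme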
PriA SSB inh: K. pneumoniae PriA-SSBct interaction inhibition. inhibition, % at 33 µM. AlphaScreen SSBct-PriA binding, biotinylated peptide. 430,000 compounds, 0.6% hits; in the data active = inhibition mostly above about 37%, no sharp cut-off; inactive = mostly below about 20%
PrPC surface inh: reduces human prion protein on the cell surface. P04156. cell surface PrPC, TR-FRET read-out. inhibition, % at 13.8 µM. 370,000 compounds, 0.43% hits. AID 720596; in the data active = inhibition above about 24%
PrP UTR cherry: prion 5' UTR mRNA inhibition, cherry-pick retest. shares compounds with PrP UTR inh. cell-based prion protein 5' UTR reporter, plate reader. inhibition, % at 2.5 µM. 1,100 compounds, 48% hits. AID 504592; in the data active = inhibition above about 54%
Each line names hits and unclear results; the compound was inactive in the other large screens (follow-up assays come after a bar, where shown).

Clc1ccc(CSc2nnc(-c3ccc4c(c3)OCO4)o2)cc1	none
CCOc1ccc(N2CCn3c(SCC(=O)Nc4nnc(C)s4)nnc32)cc1	none (no result: FadD28 binding, Mtb UGM inh, PrP UTR inh, Rv3671c protease, PrPC surface inh)
Cc1ccc(N(C(=O)CCC(=O)Nc2cc(C)on2)C(C(=O)NC2CCCC2)c2cccs2)cc1 (centres undefined)	none
COC(=O)c1sccc1NC(=O)CSc1nc2c(c(=O)[nH]1)CN(Cc1ccccc1)CC2	none (no result: FadD28 binding, Mtb UGM inh, PrP UTR inh, Rv3671c protease, PrPC surface inh)
O=C(O)c1cccc2c1-c1ccc([N+](=O)[O-])cc1C2=O	none (no result: Mtb UGM inh, Rv3671c protease)
O=C(O)c1cccc(COc2ccc(CO)cc2Cl)c1	PrP UTR inh 93 | PrP UTR cherry 93
Cc1ccc(C(=O)O/N=C(\N)c2ccccn2)c(C)c1	PrP UTR inh 95 | PrP UTR cherry 97
Cc1ccc(-c2cn3c(C(=O)N4CCN(c5ccc(F)cc5)CC4)csc3n2)cc1	none (no result: FadD28 binding, Mtb UGM inh, PrP UTR inh, Rv3671c protease, PrPC surface inh)
Cc1ccc2c(c1)C(=O)c1c(C(=O)O)cccc1-2	PrP UTR inh 78 | PrP UTR cherry inactive
CCCCCn1c2c(c(=N)c3ccccc31)CCC2	none
COc1ccc2nc(-c3ccc(OC)c(NC(=O)COc4ccc(Cl)cc4)c3)cn2n1	none (no result: FadD28 binding, Mtb UGM inh, PrP UTR inh, Rv3671c protease, PrPC surface inh)
CS(=O)(=O)NCc1cc(C2CC2)n(C2CCCC2)n1	none (no result: FadD28 binding, Mtb UGM inh, PrP UTR inh, Rv3671c protease, PrPC surface inh)
Cc1ccccc1CSc1nnc([C@@H]2CCCN2)o1	PrP UTR inh 74 | PrP UTR cherry inactive
CC(C)C(C(=O)NCc1ccco1)N(CC1CCCO1)C(=O)CNS(=O)(=O)c1ccccc1 (centres undefined)	PrP UTR inh 68 | PrP UTR cherry inactive
Cc1onc(-c2ccccc2Cl)c1C(=O)NCCn1ncccc1=O	none (no result: FadD28 binding, Mtb UGM inh, PrP UTR inh, Rv3671c protease, PrPC surface inh)
Cn1nc(CNC(=O)c2ccc3c(c2)OCO3)cc1C1CC1	none (no result: FadD28 binding, Mtb UGM inh, PrP UTR inh, Rv3671c protease, PrPC surface inh)
O=C(N/N=C/c1ccc[nH]1)c1ccc(COc2cccc3cccnc23)cc1	none (no result: PriA SSB inh)
CCC(=O)Nc1ccc(S(=O)(=O)NC[C@H](OC)c2cccc(F)c2)c(C)c1	none (no result: FadD28 binding, Mtb UGM inh, PrP UTR inh, Rv3671c protease, PrPC surface inh)
COc1cc(/C=C/CN2CCN(Cc3ccc(C)o3)C(CCO)C2)ccc1O (centres undefined)	PrP UTR inh 55 | PrP UTR cherry inconclusive
COc1ccccc1/C=C/CN1CCN(Cc2ccc(C)o2)C(CCO)C1 (centres undefined)	none
C=C(C=O)CC1CC(O)[C@]2(C)OC3CC4OC5C[C@]6(C)O[C@]7(C)CCC8OC9C[C@]%10(C)OC%11C(C)=CC(=O)OC%11CC%10OC9C[C@@H](C)C8OC7CC6O[C@]5(C)CC5OC5C4OC3CC2O1 (some centres undefined)	PrP UTR inh 85 (no result: PrPC surface inh) | PrP UTR cherry 98
COc1ccc(NC(=S)NCc2cccs2)cc1	PrP UTR inh 75 | PrP UTR cherry inactive
COc1cc([C@@H]2c3cc4c(cc3[C@H](O)[C@H]3COC(=O)[C@H]23)OCO4)cc(OC)c1OC	PrP UTR inh 67 | PrP UTR cherry 85
CC(C)c1ccc(NC(=S)NCc2cccs2)cc1	none
O=C(Nc1nc2ccccc2[nH]1)[C@H]1CCCN(c2cc(-n3cccn3)ncn2)C1	none (no result: FadD28 binding, Mtb UGM inh, PrP UTR inh, Rv3671c protease, PrPC surface inh)
COC(=O)c1oc2ccc(Br)cc2c1NC(=O)CCCN1C(=O)c2ccccc2C1=O	PrP UTR inh 57 | PrP UTR cherry inactive
O=C(O)c1ccc(NN=Cc2ccc3ncccc3c2)cc1	none (no result: FadD28 binding, Mtb UGM inh, PrP UTR inh, Rv3671c protease, PrPC surface inh)
Cc1cccc(N(NC(=O)C(C)(C)O)C(=O)c2ccccc2)c1	PrP UTR inh 67 | PrP UTR cherry inactive
CCN1C(=O)[C@H]2[C@H]3CN=C(SC)N3[C@@](CC)(C(=O)OC)[C@H]2C1=O	PrP UTR inh 66 (no result: Mtb UGM inh, Rv3671c protease) | PrP UTR cherry inactive
c1nc(CCO[C@H]2CCCCO2)cc2cc3c(cc12)OCO3	PrP UTR inh 63 | PrP UTR cherry inactive
CC(=O)Oc1ccc(-c2csnn2)cc1	none
CCOC(=O)C1C(OC(=O)c2ccccc2)CC2CCC1N2C (centres undefined)	PrP UTR inh 70 (no result: Mtb UGM inh, Rv3671c protease) | PrP UTR cherry inactive
CCOc1ccc(OCc2cccc(C(=O)N3CCCC3)c2)cc1	none
COc1ccc2sc(N(CCN(C)C)C(=O)c3ccc4c(c3)CCCC4)nc2c1	none (no result: FadD28 binding, Mtb UGM inh, PrP UTR inh, Rv3671c protease, PrPC surface inh)
COc1cc([C@@H]2c3cc4c(cc3[C@@H](O[C@@H]3O[C@@H]5CO[C@@H](C)O[C@H]5[C@H](O)[C@H]3O)[C@H]3COC(=O)[C@H]23)OCO4)cc(OC)c1O	none
Cc1cccc2sc(NC(=O)Cc3cc(=O)[nH]c(SCc4ccccc4F)n3)nc12	none (no result: FadD28 binding, Mtb UGM inh, PrP UTR inh, Rv3671c protease, PrPC surface inh)
O=C(Nc1nnc(-c2ccc(Cl)s2)o1)C1CC(=O)N(c2ccccc2)C1 (centres undefined)	none (no result: FadD28 binding, Mtb UGM inh, PrP UTR inh, Rv3671c protease, PrPC surface inh)
CC(C)CNC(=O)COC(=O)C1c2ccccc2Oc2ccccc21	PrP UTR inh 77 (no result: FadD28 binding) | PrP UTR cherry inactive
Cc1nn(-c2ccccc2)c(C)c1/C=N/NC(=O)c1cc(-c2cccs2)[nH]n1	PrP UTR inh 68 (no result: PriA SSB inh) | PrP UTR cherry 78
COC(=O)C1CCC(=O)N1C(c1ccc(OC)cc1)c1cc(OC)c(OC)c(OC)c1 (centres undefined)	PrP UTR inh 56 (no result: Mtb UGM inh, Rv3671c protease) | PrP UTR cherry 89
Cc1ccc(-n2c([S-])c(C(=O)Nc3ccc(OC(F)F)cc3)[n+]3ccc(C(=O)NCCO)cc23)cc1C	PrP UTR inh 78 | PrP UTR cherry inactive
CC(Oc1ccc(F)cc1)C(O)CCN(C)C (centres undefined)	PrP UTR inh 74 | PrP UTR cherry inactive
CC(=O)Nc1cccc(C(=O)O)n1	PrP UTR inh 88 | PrP UTR cherry inactive
CC(C)CCNC(=O)c1coc(NC(=O)C2CCC2)n1	none (no result: FadD28 binding, Mtb UGM inh, PrP UTR inh, Rv3671c protease, PrPC surface inh)
CCN1C/C(=C/c2cccc([N+](=O)[O-])c2)C(=O)/C(=C/c2cccc([N+](=O)[O-])c2)C1	PrP UTR inh 66 | PrP UTR cherry 61
O=C1NC(Cc2ccccc2)C(=O)N1Cc1cc([N+](=O)[O-])cc2c1OCOC2 (centres undefined)	PrP UTR inh 71 | PrP UTR cherry inactive
O=C(O)c1ccc(N/N=C/c2ccc3nccnc3c2)cc1	PrP UTR inh 84 | PrP UTR cherry 85
O=C1c2ccccc2C(=O)N1CCCN1C(=O)COc2ccccc21	none (no result: FadD28 binding, Mtb UGM inh, PrP UTR inh, Rv3671c protease, PrPC surface inh)
CC(C)(C)c1ccc(-c2noc(CCC(=O)Nc3cccnc3)n2)cc1	PrP UTR inh 65 | PrP UTR cherry inactive
O=C(O)c1cccc(-c2noc(-c3cccc(Cl)c3)n2)c1	PrP UTR inh 81 | PrP UTR cherry 84
CC(=O)OCC(=O)Nc1ccccc1C	PrP UTR inh 76 | PrP UTR cherry inactive
CC(=NNc1ccc2ccccc2n1)c1ccccc1O	PrP UTR inh 67 (no result: Mtb UGM inh, Rv3671c protease) | PrP UTR cherry inactive
COC(=O)C(=O)C1CCc2c(Cl)cc(OC)c(OC)c2C1=O (centres undefined)	PrP UTR inh 94 (no result: Mtb UGM inh, Rv3671c protease) | PrP UTR cherry inactive
COc1ccc(C(=O)O/N=C(\N)c2ccccn2)cc1	PrP UTR inh 88 | PrP UTR cherry 94
O=C(NCc1ccc2c(c1)OCO2)C(=O)NCC(O)(c1ccco1)C1CC1 (centres undefined)	none (no result: FadD28 binding, Mtb UGM inh, PrP UTR inh, Rv3671c protease, PrPC surface inh)
COC1C(C)OC(OC2CC(C)(O)Cc3cc4c(c(O)c32)C(=O)c2c(O)cc3c(c2C4=O)OC2OC3(C)C(O)C(N(C)C)C2O)C(OC)C1(C)OC (centres undefined)	PrP UTR inh 90 (no result: Mtb UGM inh, Rv3671c protease) | PrP UTR cherry 81
CCn1cc(CN2CCC(C(=O)Nc3ccc(Oc4cccnc4)cc3)CC2)cn1	FadD28 binding inconclusive
CCOc1ccc(NC(=O)Nc2cccc(C(=O)O)c2)cc1	PrP UTR inh 88 | PrP UTR cherry 91
